The source of these data is PubChem BioAssay (NCATS).

Results filed as inconclusive are left out. Where a call stands in place of a potency, no number is given. Active and inactive are the calls of the source. Calls come from the whole dose curve; as a rule, active = well fitted inhibition curve with a large enough effect; inconclusive = small, poorly fitted or top-dose-only effect; inactive = flat fitted curve, though single readings scatter.

The test system of the first experiment is CP286. Nature of the experiment: qHTS profiling for inhibitors of Plasmodium falciparum proliferation (AID 504749). Note: nearly all actives have a fitted effect of over 60% in size. The conditions noted are these: P. falciparum in erythrocytes, SYBR Green DNA, 72 h; series mostly up to 28.7 µM. In a few lines:
(§1)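 Parasite proliferation within erythrocytes, 72 h exposure. Endpoint: SYBR Green I fluorescence after overnight lysis at room temperature. Controls: 0.29 uM artemisinin, DMSO.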
(In general: In qHTS, concentration-response curves come from the screen itself.)
As for `C#C[C@]1(OC(C)=O)CC[C@H]2[C@@H]3CCC4=C/C(=N/O)CC[C@@H]4[C@H]3CC[C@@]21CC`, the Potency result is “inactive”.

Take `CCNC(=O)/C=C/c1cccc(Br)c1`: the Potency entry is “inactive”.

Turning to `Cc1ccccc1OCC(O)CO` (stereo not drawn), the Potency result was “inactive”.

For `CC(=O)NCCCCCC(=O)O`, the Potency result is “inactive”.

With `c1ccc(CC2=NCCN2)cc1`, the Potency result is “inactive”.

As to `NS(=O)(=O)Cc1noc2ccccc12`, the Potency entry was “inactive”.

Take `CCCN(CCC)S(=O)(=O)c1ccc(C(=O)O)cc1`: the Potency result is “inactive”.

Take `O=C(O)P(=O)(O)O`: the Potency result was “inactive”.

For the compound `CC[C@H](c1ccc(O)cc1)[C@@H](CC)c1ccc(O)cc1`, the Potency entry is “inactive”.

Turning to `CCCCC(CC)COC(=O)/C=C/c1ccc(OC)cc1` (stereo not drawn), the Potency entry was “inactive”.

On to `CCOC(=O)c1ccc(N)cc1`, for which the Potency result is “inactive”.

Consider `OCc1ccccn1`, for which the Potency result is “inactive”.

As for `CCCCc1cc2ccccc2c(OCCN(C)C)n1`, the Potency result was “inactive”.

As to `CC(C)Cn1cnc2c1c(=O)n(C)c(=O)n2C`, the Potency result is “inactive”.

As to `CCCCNC(=O)NS(=O)(=O)c1ccc(N)cc1`, the Potency result is “inactive”.

Consider `O=C(O)Cc1csc(-c2ccc(Cl)cc2)n1`, for which the Potency entry is “inactive”.

For `CC(=O)Nc1ncc([N+](=O)[O-])s1`, the Potency entry is “inactive”.

For the compound `CCOc1cc(OCC)c(C(=O)CCC(=O)O)cc1OCC`, the Potency result is “inactive”.

For `c1ccc(-c2nc[nH]c2-c2ccccc2)cc1`, the Potency result is “inactive”.

With `Cn1c(=O)c2[nH]c(Br)nc2n(C)c1=O`, the Potency result is “inactive”.

The next experiment concerns CP291. The description is as above. The conditions noted are these: P. falciparum in erythrocytes, SYBR Green DNA, 72 h; series mostly up to 28.7 µM. The essentials:
as §1
As for `C#C[C@]1(O)CC[C@H]2[C@@H]3CCc4cc(OC)ccc4[C@H]3CC[C@@]21C`, the Potency entry is “inactive”.

On to `Cc1cc(C)cc(OCC2CNC(=O)O2)c1` (stereo not drawn), for which the Potency result is “inactive”.

As for `Cc1cc(NS(=O)(=O)c2ccc(N)cc2)nc(C)n1`, the Potency result is “inactive”.

`FC(F)(F)C(F)(F)C(F)(F)C(F)(F)C(F)(F)C(F)(F)C(F)(F)C(F)(F)Br`: the Potency result was “inactive”.

As for `CC(=O)NC(=O)c1ccccc1O`, the Potency entry is “inactive”.

Turning to `O=C(O)C(Cc1cc(I)c(O)c(I)c1)c1ccccc1` (stereo not drawn), the Potency entry was “inactive”.

Turning to `O=C(O)c1ccc(S(=O)(=O)N(Cl)Cl)cc1`, the Potency entry is “inactive”.

Consider `CC(=O)Nc1ccc(OCC(O)CNC(C)C)cc1` (stereo not drawn), for which the Potency entry was “inactive”.

Turning to `O=S(=O)(O)c1ccc(O)cc1`, the Potency entry is “inactive”.

In the case of `C=C[C@@]1(C)CC(=O)[C@]2(O)[C@@]3(C)[C@@H](O)CCC(C)(C)[C@@H]3[C@H](O)[C@H](OC(C)=O)[C@@]2(C)O1`, the Potency result was “inactive”.

Consider `CCC1Nc2cc(Cl)c(S(N)(=O)=O)cc2S(=O)(=O)N1` (stereo not drawn), for which the Potency result is “inactive”.

On to `CC(=O)OCC(=O)[C@H]1CC[C@H]2[C@@H]3CCC4=CC(=O)CC[C@]4(C)[C@H]3CC[C@]12C`, for which the Potency result is “inactive”.

On to `CC(C)Nc1cccnc1N1CCN(C(=O)c2cc3cc(NS(C)(=O)=O)ccc3[nH]2)CC1`, for which the Potency entry is “inactive”.

`COc1cc(C(=O)NCc2ccc(OCCN(C)C)cc2)cc(OC)c1OC`: the Potency result was “inactive”.

Turning to `Nc1ccc(C(=O)NCC(=O)O)cc1`, the Potency entry is “inactive”.

As for `CCC(CC)(CC(=O)Nc1cccc(/C=C/c2nc(C3CCC3)cs2)c1)C(=O)O`, the Potency entry is “inactive”.

Turning to `CCCCCCCCCCCCCCCC(=O)O`, the Potency entry was “inactive”.

`Nc1nc(N)c(-c2ccccc2)s1`: the Potency result is “inactive”.

As to `COc1ccc(C(=O)c2ccccc2O)c(O)c1`, the Potency entry was “inactive”.

Consider `C#C[C@]1(OC(C)=O)CC[C@H]2[C@@H]3CCC4=C/C(=N/O)CC[C@@H]4[C@H]3CC[C@@]21CC`, for which the Potency entry was “inactive”.

`CCNC(=O)/C=C/c1cccc(Br)c1`: the Potency result was “inactive”.

In the case of `Cc1ccccc1OCC(O)CO` (stereo not drawn), the Potency entry was “inactive”.

On to `CC(=O)NCCCCCC(=O)O`, for which the Potency entry is “inactive”.

On to `c1ccc(CC2=NCCN2)cc1`, for which the Potency entry is “inactive”.

For `NS(=O)(=O)Cc1noc2ccccc12`, the Potency entry is “inactive”.

Consider `CCCN(CCC)S(=O)(=O)c1ccc(C(=O)O)cc1`, for which the Potency entry is “inactive”.

As for `O=C(O)P(=O)(O)O`, the Potency result was “inactive”.

Consider `CC[C@H](c1ccc(O)cc1)[C@@H](CC)c1ccc(O)cc1`, for which the Potency entry was “inactive”.

In the case of `CCCCC(CC)COC(=O)/C=C/c1ccc(OC)cc1` (stereo not drawn), the Potency result was “inactive”.

As for `CCOC(=O)c1ccc(N)cc1`, the Potency entry was “inactive”.

In the case of `OCc1ccccn1`, the Potency entry is “inactive”.

For the compound `CCCCc1cc2ccccc2c(OCCN(C)C)n1`, the Potency result was “inactive”.

As for `CC(C)Cn1cnc2c1c(=O)n(C)c(=O)n2C`, the Potency result is “inactive”.

Take `CCCCNC(=O)NS(=O)(=O)c1ccc(N)cc1`: the Potency result was “inactive”.

Consider `O=C(O)Cc1csc(-c2ccc(Cl)cc2)n1`, for which the Potency result is “inactive”.

With `CC(=O)Nc1ncc([N+](=O)[O-])s1`, the Potency result is “inactive”.

For the compound `CCOc1cc(OCC)c(C(=O)CCC(=O)O)cc1OCC`, the Potency result was “inactive”.

As for `c1ccc(-c2nc[nH]c2-c2ccccc2)cc1`, the Potency entry was “inactive”.

Consider `Cn1c(=O)c2[nH]c(Br)nc2n(C)c1=O`, for which the Potency entry is “inactive”.

Another experiment relates to CP297. The description is as above. The conditions noted are these: P. falciparum in erythrocytes, SYBR Green DNA, 72 h; series mostly up to 28.7 µM. The essentials:
as §1
For `C#C[C@]1(O)CC[C@H]2[C@@H]3CCc4cc(OC)ccc4[C@H]3CC[C@@]21C`, the Potency result is “inactive”.

On to `Cc1cc(C)cc(OCC2CNC(=O)O2)c1` (stereo not drawn), for which the Potency entry was “inactive”.

For `Cc1cc(NS(=O)(=O)c2ccc(N)cc2)nc(C)n1`, the Potency result was “inactive”.

On to `FC(F)(F)C(F)(F)C(F)(F)C(F)(F)C(F)(F)C(F)(F)C(F)(F)C(F)(F)Br`, for which the Potency entry was “inactive”.

For the compound `CC(=O)NC(=O)c1ccccc1O`, the Potency result was “inactive”.

On to `O=C(O)C(Cc1cc(I)c(O)c(I)c1)c1ccccc1` (stereo not drawn), for which the Potency entry was “inactive”.

In the case of `O=C(O)c1ccc(S(=O)(=O)N(Cl)Cl)cc1`, the Potency result was “inactive”.

`CC(=O)Nc1ccc(OCC(O)CNC(C)C)cc1` (stereo not drawn): the Potency entry is “inactive”.

Consider `O=S(=O)(O)c1ccc(O)cc1`, for which the Potency result is “inactive”.

Take `C=C[C@@]1(C)CC(=O)[C@]2(O)[C@@]3(C)[C@@H](O)CCC(C)(C)[C@@H]3[C@H](O)[C@H](OC(C)=O)[C@@]2(C)O1`: the Potency result is “inactive”.

For the compound `CCC1Nc2cc(Cl)c(S(N)(=O)=O)cc2S(=O)(=O)N1` (stereo not drawn), the Potency entry is “inactive”.

As for `CC(=O)OCC(=O)[C@H]1CC[C@H]2[C@@H]3CCC4=CC(=O)CC[C@]4(C)[C@H]3CC[C@]12C`, the Potency entry was “inactive”.

Consider `CC(C)Nc1cccnc1N1CCN(C(=O)c2cc3cc(NS(C)(=O)=O)ccc3[nH]2)CC1`, for which the Potency result is “inactive”.

On to `COc1cc(C(=O)NCc2ccc(OCCN(C)C)cc2)cc(OC)c1OC`, for which the Potency entry is “inactive”.

With `Nc1ccc(C(=O)NCC(=O)O)cc1`, the Potency entry is “inactive”.

In the case of `CCC(CC)(CC(=O)Nc1cccc(/C=C/c2nc(C3CCC3)cs2)c1)C(=O)O`, the Potency entry was “inactive”.

For `CCCCCCCCCCCCCCCC(=O)O`, the Potency entry was “inactive”.

In the case of `Nc1nc(N)c(-c2ccccc2)s1`, the Potency entry is “inactive”.

`COc1ccc(C(=O)c2ccccc2O)c(O)c1`: the Potency entry is “inactive”.

With `C#C[C@]1(OC(C)=O)CC[C@H]2[C@@H]3CCC4=C/C(=N/O)CC[C@@H]4[C@H]3CC[C@@]21CC`, the Potency result was “inactive”.

For the compound `CCNC(=O)/C=C/c1cccc(Br)c1`, the Potency entry is “inactive”.

Turning to `Cc1ccccc1OCC(O)CO` (stereo not drawn), the Potency result was “inactive”.

Regarding `CC(=O)NCCCCCC(=O)O`, the Potency entry was “inactive”.

Take `c1ccc(CC2=NCCN2)cc1`: the Potency result was “inactive”.

As for `NS(=O)(=O)Cc1noc2ccccc12`, the Potency entry is “inactive”.

Consider `CCCN(CCC)S(=O)(=O)c1ccc(C(=O)O)cc1`, for which the Potency result is “inactive”.

For `O=C(O)P(=O)(O)O`, the Potency result was “inactive”.

As to `CC[C@H](c1ccc(O)cc1)[C@@H](CC)c1ccc(O)cc1`, the Potency result was “inactive”.

Turning to `CCCCC(CC)COC(=O)/C=C/c1ccc(OC)cc1` (stereo not drawn), the Potency entry was “inactive”.

For the compound `CCOC(=O)c1ccc(N)cc1`, the Potency result is “inactive”.

Consider `OCc1ccccn1`, for which the Potency result was “inactive”.

Consider `CCCCc1cc2ccccc2c(OCCN(C)C)n1`, for which the Potency entry is “inactive”.

For `CC(C)Cn1cnc2c1c(=O)n(C)c(=O)n2C`, the Potency result is “inactive”.

Take `CCCCNC(=O)NS(=O)(=O)c1ccc(N)cc1`: the Potency result is “inactive”.

Take `O=C(O)Cc1csc(-c2ccc(Cl)cc2)n1`: the Potency entry is “inactive”.

Turning to `CC(=O)Nc1ncc([N+](=O)[O-])s1`, the Potency entry is “inactive”.

In the case of `CCOc1cc(OCC)c(C(=O)CCC(=O)O)cc1OCC`, the Potency result is “inactive”.

As to `c1ccc(-c2nc[nH]c2-c2ccccc2)cc1`, the Potency result is “inactive”.

Consider `Cn1c(=O)c2[nH]c(Br)nc2n(C)c1=O`, for which the Potency entry is “inactive”.
